In all, about 39,000 compounds went through this assay and about 3,300 (8.5%) were called active. The sample holds actives, similar compounds and a random draw of the others, so the mix is not that of the screen.
What follows are molecules tested on HepG2 (assay: cytotoxicity call (relative viability < 0.9)). Details: 10 µM.
In the case of `C[N+](C)(C)CCCl`, the cytotoxicity call is reported as “inactive”. In the case of `C[C@]12CC/C(=N\OCCN)C[C@@H]1C(=O)C[C@@H]1[C@@H]2CC[C@]2(C)C(=O)CC[C@@H]12`, the cytotoxicity call is reported as “inactive”. `CC(=O)OCC1=C2C(=O)[O][Zn][O]C(=O)[C@@H](N)CCCC(=O)N[C@@H]3C(=O)N2[C@@H]3SC1` was tested, and the cytotoxicity call was “inactive”. With `O=[N+]([O-])OC1COC2C(O)COC12` (centres undefined) the cytotoxicity call was “inactive”. With `COc1ccc(OC)c(CN)c1` the cytotoxicity call was “inactive”. With `Cc1ccc(CC2(N)CC2)cc1` the cytotoxicity call was “inactive”. With `O=[N+]([O-])C(Br)(CO)CO` [listing 1 of 2 here] the cytotoxicity call was “active”. In the case of `C[C@@H]1C(=O)NC[C@H]2CN(CC3CC3)C[C@@H]21`, the cytotoxicity call is reported as “inactive”. For `C/C=C(/C)C(=O)O[C@H]1CC[C@@]2(C)[C@@H]3CC[C@H]4[C@]5(O)C[C@H](O)[C@@]6(O)[C@@H](CN7C[C@@H](C)CC[C@H]7[C@@]6(C)O)[C@]5(O)C[C@@]42O[C@@]13O`, the cytotoxicity call was “inactive”. For `NNc1ccn([C@@H]2O[C@H](CO)[C@@H](O)[C@H]2O)c(=O)n1`, the cytotoxicity call was “inactive”. With `CCC1(C2OC(C3OC(O)(CO)C(C)CC3C)CC2C)CCC(C2(C)CCC3(CC(O)C(C)C(C(C)C(OC)C(C)C(=O)[O-])O3)O2)O1.[Na+]` (centres undefined) the cytotoxicity call was “active”. In the case of `NC(=O)c1cc([N+](=O)[O-])cc([N+](=O)[O-])c1` [listing 1 of 2 here], the cytotoxicity call is reported as “inactive”. `CCN(CC)S(=O)(=O)c1ccc(Cn2nc(C(=O)Nc3ccc(N4CCCCC4)cc3)c3ccccc32)cc1` was tested, and the cytotoxicity call was “inactive”. With `C[C@@H](N)Cc1ccco1` the cytotoxicity call was “inactive”. `CN(C)[C@@H](CN)c1cccc(C(F)(F)F)c1` was tested, and the cytotoxicity call was “inactive”. With `CC(C)(C)NCC(O)c1cc(Cl)c(N)c(Cl)c1.Cl` (centres undefined) the cytotoxicity call was “inactive”. With `C[C@H](CO)N1C[C@H](C)[C@@H](CN(C)C(=O)Oc2ccc3ccccc3c2)OCc2cn(nn2)CCCC1=O` the cytotoxicity call was “inactive”. With `CN1[C@@H]2CC[C@@H]1CC(N)C2` (some centres undefined) the cytotoxicity call was “inactive”. For `C[C@@H]1CN([C@@H](C)CO)C(=O)c2c(c3ccccc3n2C)-c2ccccc2CO[C@H]1CN(C)C(=O)Oc1ccccc1`, the cytotoxicity call was “inactive”. In the case of `Cc1cccc(Cc2c[nH]cn2)c1C.Cl`, the cytotoxicity call is reported as “inactive”. In the case of `CCN(CC)CCOC(=O)C(O)(c1ccccc1)c1ccccc1.Cl`, the cytotoxicity call is reported as “inactive”. In the case of `CN(C)C(=O)[C@@]1(Cc2ccccc2CN=[N+]=[N-])N=C(c2ccc(OCCCO)cc2)O[C@H]1c1ccccc1N=[N+]=[N-]`, the cytotoxicity call is reported as “active”. For `CN1[C@H](CO)[C@H]2c3ccccc3NC[C@H]21`, the cytotoxicity call was “inactive”. With `C#CCN(C)C(C)Cc1ccccc1.Cl` (centres undefined) the cytotoxicity call was “inactive”. For `O=C(O)[C@H]1[C@H](C(=O)O)[C@H]2CC[C@@H]1O2`, the cytotoxicity call was “inactive”. With `O=[N+]([O-])C(Br)(CO)CO` [listing 2 of 2 here] the cytotoxicity call was “active”. For `O=C(c1ccccc1)C12CN3CN(CN(C3)C1)C2`, the cytotoxicity call was “inactive”. In the case of `S=C=NCc1ccccc1`, the cytotoxicity call is reported as “active”. For `CC(=O)N[C@H]1CCSC1=O`, the cytotoxicity call was “inactive”. With `Cc1cc(O[C@@H]2O[C@H](CO)[C@@H](O)[C@H](O)[C@H]2O)c2c3c(c(=O)oc2c1)CCC3` the cytotoxicity call was “inactive”. With `CCCC(=O)O[C@H]1CN2CC[C@H](O)[C@@H]2[C@@H](O)[C@@H]1O` the cytotoxicity call was “inactive”. For `O=C([O-])c1ccccc1-c1c2cc(Br)c(=O)cc-2oc2[c]([Hg][OH])c([O-])c(Br)cc12.[Na+].[Na+]`, the cytotoxicity call was “inactive”. With `Cc1cc[n+](C)cc1` the cytotoxicity call was “inactive”. With `COC1=CC2C3Cc4ccc(OC)c(O)c4C2(CCN3C)CC1=O` (centres undefined) the cytotoxicity call was “inactive”. `Cc1cc(CCN)on1` was tested, and the cytotoxicity call was “inactive”. `COC(C)(C)CCC[C@H](C)C/C=C/C(C)=C/C(=O)OC(C)C` was tested, and the cytotoxicity call was “inactive”. In the case of `CN(C)C(=O)Oc1ccc[n+](C)c1.[Br-]`, the cytotoxicity call is reported as “active”. With `O=C(CCCN1CCC2(CC1)C(=O)N(Cc1cccc(F)c1)CN2c1ccccc1)c1ccc(F)cc1` the cytotoxicity call was “active”. In the case of `CCn1cc2nc(N3CCNCC3)[nH]cc-2c1=O`, the cytotoxicity call is reported as “inactive”. With `CC12CCC3C(CCC4(O)CC(O)CCC34C=O)C1(O)CCC2C1=CC(=O)OC1` (centres undefined) the cytotoxicity call was “active”. For `CC(C)Oc1ncccc1CN`, the cytotoxicity call was “inactive”. In the case of `CCOC1OC2OC3(C)CCC4C(C)CCC(C1C)C24OO3` (centres undefined), the cytotoxicity call is reported as “active”. For `CCC1CN2CCc3cc(OC)c(OC)cc3C2CC1CC1NCCc2cc(OC)c(OC)cc21.Cl.Cl` (centres undefined), the cytotoxicity call was “active”. `CNC(=O)[C@@H]1COC[C@@H]2CN(CC(C)C)C[C@@H]21` was tested, and the cytotoxicity call was “inactive”. With `CC(=O)OC1CC2(C)C(c3ccoc3)CC3OC32C2(C)C(=O)C(O)=C3C(C)(C)C(=O)C=CC3(C)C12` (centres undefined) the cytotoxicity call was “active”. In the case of `NC(=N[N+](=O)[O-])NCCC[C@H](N)C(=O)O`, the cytotoxicity call is reported as “inactive”. With `C[C@H]1C[C@@H]2CNC[C@@H]2O1` the cytotoxicity call was “inactive”. With `CC1CCC2(NC1)OC1CC3C4CC=C5CC(O)CCC5(C)C4CCC3(C)C1C2C` (centres undefined) the cytotoxicity call was “inactive”. With `Cc1ccc(C)c(C(=O)[C@H](N)CC(C)C)c1` the cytotoxicity call was “inactive”. In the case of `O=C1C=C2C(=CCOC2O)O1` (centres undefined), the cytotoxicity call is reported as “active”. For `C[C@@H](N)Cc1cccc(O)c1`, the cytotoxicity call was “inactive”. `CCC(C)C(=O)OC1CC2(C)C(c3ccoc3)OC(=O)CC23OC2(C)OC34C(OC(C)=O)C3(O)C(OC(=O)C5(C)OC5C)C5(C)CC3(O)C(C)(C5CC(=O)OC)C14O2` (centres undefined) was tested, and the cytotoxicity call was “inactive”. For `COc1ccc(C2(CN)CCOCC2)cc1`, the cytotoxicity call was “inactive”. In the case of `COC(=O)[C@H]1[C@H]2CO[C@@H]1CN2`, the cytotoxicity call is reported as “inactive”. In the case of `c1csc(N2CCNCC2)n1`, the cytotoxicity call is reported as “inactive”. For `CN1C[C@H]2CN[C@H]2C1`, the cytotoxicity call was “inactive”. `COC(=O)[C@@]1(Cc2ccccc2N=[N+]=[N-])N=C(c2ccc(OCCCO)cc2)O[C@H]1c1ccccc1N=[N+]=[N-]` was tested, and the cytotoxicity call was “inactive”. In the case of `OCC(CO)N1CCC2(CCNCC2)CC1`, the cytotoxicity call is reported as “inactive”. With `C[C@@H]1CN([C@@H](C)CO)C(=O)c2cc(NC(=O)Nc3ccccc3)ccc2O[C@@H](C)CCCCO[C@H]1CN(C)C(=O)Oc1ccccc1` the cytotoxicity call was “inactive”. With `CC(=O)OC[C@]12CCC(C)=C[C@H]1O[C@@H]1[C@H](O)[C@@H](OC(C)=O)[C@@]2(C)[C@]12CO2` the cytotoxicity call was “active”. With `N#Cc1cnccn1` the cytotoxicity call was “inactive”. With `COC(=O)[C@@H]1[C@@H](CO)[C@@H]2Cn3c(cccc3=O)[C@H]1N2C(=O)C1CC1` the cytotoxicity call was “inactive”. For `NC(=O)[C@H]1CNC(=O)C1`, the cytotoxicity call was “inactive”. With `Cc1nc[nH]c1CCN` the cytotoxicity call was “inactive”. In the case of `O=C1CC[C@]2(CCCN(Cc3cnc[nH]3)C2)N1`, the cytotoxicity call is reported as “inactive”. In the case of `C[C@@H]1CN([C@@H](C)CO)C(=O)CCCn2cc(nn2)CO[C@H]1CN(C)C(=O)Oc1cccc2ccccc12`, the cytotoxicity call is reported as “inactive”. For `CC(C)[C@H](N)C(=O)N1CCC[C@H]1B(O)O`, the cytotoxicity call was “inactive”. For `N[C@@H](c1ccccc1)[C@@H](N)c1ccccc1`, the cytotoxicity call was “inactive”. With `CO[C@H]1C[C@H](O[C@H]2CC[C@]3(C=O)[C@H]4CC[C@]5(C)[C@@H](C6=CC(=O)OC6)CC[C@]5(O)[C@@H]4CC[C@]3(O)C2)O[C@H](C)[C@H]1O` the cytotoxicity call was “active”. With `NC(=O)c1cc([N+](=O)[O-])cc([N+](=O)[O-])c1` [listing 2 of 2 here] the cytotoxicity call was “inactive”. In the case of `COC(=O)NC(=S)Nc1ccccc1NC(=S)NC(=O)OC`, the cytotoxicity call is reported as “active”. For `COc1cc2c(cc1C=O)OCO2`, the cytotoxicity call was “inactive”. `O.O.O.O=C([O-])C1[O][Sb]2[O]C(=O)C([O]2)C(C(=O)[O-])[O][Sb]2[O]C(=O)C1[O]2.[K+].[K+]` (centres undefined) was tested, and the cytotoxicity call was “active”. With `COCCCNC(=O)[C@]1(Cc2ccccc2N=[N+]=[N-])N=C(c2ccc(OCCCO)cc2)O[C@@H]1c1ccccc1N=[N+]=[N-]` the cytotoxicity call was “inactive”. For `CCC1(c2ccccc2)C(=O)NC(=O)NC1=O`, the cytotoxicity call was “inactive”. For `C[C@H](CO)N1C[C@H](C)[C@@H](CN(C)C(=O)Oc2cccc3ccccc23)OCc2cnnn2CCCC1=O`, the cytotoxicity call was “inactive”. For `O=[N+]([O-])c1ccc2c3c(cccc13)CC2`, the cytotoxicity call was “inactive”. For `CNC(=O)[C@H]1C[C@H]2CN(CC3CC3)C[C@H]1O2`, the cytotoxicity call was “inactive”. In the case of `O=C1NC(=S)NC(=O)C1=Cc1ccccc1`, the cytotoxicity call is reported as “inactive”. `CCOc1ccc(N2CCNCC2)nn1` was tested, and the cytotoxicity call was “inactive”. With `O=C1C[C@@H](c2ccc(O)cc2)CN1` the cytotoxicity call was “inactive”. For `c1cc(N2CCNCC2)ccn1`, the cytotoxicity call was “inactive”. For `CCN(Cc1ccc(Cl)nc1)C(=C[N+](=O)[O-])NC`, the cytotoxicity call was “inactive”. For `[N-]=[N+]=NCc1ccccc1C[C@]1(C(=O)NCc2ccccc2)N=C(c2ccc(OCCCO)cc2)O[C@H]1c1ccccc1N=[N+]=[N-]`, the cytotoxicity call was “active”. `CNC[C@@H](O)c1ccc(O)c(OC)c1` was tested, and the cytotoxicity call was “inactive”. With `NCCc1nnc2n1CCCCC2` the cytotoxicity call was “inactive”. For `CC12CCC3C(CCC45OC4C(O)=C(C#N)CC35C)C1CCC2O` (centres undefined), the cytotoxicity call was “inactive”. With `COc1cc(C(=O)O)cc(OC)c1OC` the cytotoxicity call was “inactive”. For `O=C(O)CCl`, the cytotoxicity call was “inactive”. In the case of `CC(=O)OC1CC(OC(C)=O)C2(C)C(CC(OC(C)=O)C3(C)C2CCC2(C)C(c4ccoc4)C(=O)C4OC423)C1(C)C` (centres undefined), the cytotoxicity call is reported as “inactive”. `CN1[C@@H]2CC[C@H]1CNC(=O)C2` was tested, and the cytotoxicity call was “inactive”. For `C[C@H](N)Cn1ccc2cc(F)c(Cl)cc21`, the cytotoxicity call was “inactive”. `C[C@H](N)[C@H](O)c1ccc(O)c(O)c1` was tested, and the cytotoxicity call was “inactive”. In the case of `COC(=O)[C@]1(Cc2ccccc2CN=[N+]=[N-])N=C(c2ccc(OCCCO)cc2)O[C@@H]1c1ccccc1N=[N+]=[N-]`, the cytotoxicity call is reported as “active”. `CO[C@@H]1[C@H](OC(=O)NC(=O)CCl)CC[C@]2(CO2)[C@H]1[C@@]1(C)O[C@@H]1CC=C(C)C` was tested, and the cytotoxicity call was “inactive”. For `CCCCCCCCCC(=O)O[C@@H]1[C@@H](C)[C@@]2(O)[C@@H](C=C(CO)C[C@]3(O)C(=O)C(C)=C[C@@H]23)[C@@H]2C(C)(C)[C@]12OC(=O)CCCCCCCCC`, the cytotoxicity call was “inactive”. `Cc1ccc(OC(=O)N(C)C[C@H]2OCc3ccccc3-c3c(n(C)c4ccccc34)C(=O)N([C@@H](C)CO)C[C@@H]2C)cc1` was tested, and the cytotoxicity call was “active”. For `NCCc1ccncc1`, the cytotoxicity call was “inactive”. With `C=C(C)[C@@H]1[C@H]2OC(=O)[C@@H]1[C@]1(O)C[C@H]3O[C@]34C(=O)O[C@H]2[C@]14C` the cytotoxicity call was “inactive”.

Source: the antibiotic and cytotoxicity screens of Wong et al. (2023)
